Several values for one entry are separate records, joined by “and”; a condition that tells them apart may be missing. Equal values may be shown once. Among all 340,000 compounds or so, about 3,300 (0.97%) were called active. Only a selection was taken, and actives are over-represented in it overall. A number with no mark means an inactive call.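 Rule for the calls: active = inhibition above the mean over all tested compounds plus 3 SD (cut at about 30% in these data); inactive = the rest.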
molecular target: Platelet-activating factor acetylhydrolase 2, cytoplasmic (Homo sapiens) (UniProt Q99487); assay: PAFAH2 enzyme inhibitors, primary screen, biochemical, fluorescence polarization, human (AID 492956); conditions: recombinant PAFAH2, FP-rhodamine activity probe, at 3.39 µM, hits give high values;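 note: inhibitors block probe labeling of enzyme so polarization drops; 0% = enzyme with DMSO and 100% = wells lacking PAFAH2 protein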

Compound | inhibition
COc1ccc(C(CC(=O)N2CCN(c3ccccc3)CC2)c2c(O)cc(OC)cc2OC)cc1 (centres undefined) | 1.97%
Cc1cccc(C(=O)OCC(=O)NCC(C)C)c1O | 3.36%
CN(C)C(=O)c1ccc(NC(=O)COC(=O)c2cc3c(s2)CCCCC3)cc1 | 22.8%
C#CC(C)(C)NC(=O)c1cnc(-c2ccccc2)nc1-c1ccccc1 | -1.01%
CCN(CC)CCn1c2ccc(Cl)cc2c2nc(C)sc21 | -2.76%
N#Cc1ccc(N2Cc3ccccc3/C2=N/C(=O)Nc2ccc(Cl)cc2)cc1 | -0.92%
Cc1cc(C(=O)CCC(=O)NNC(=O)c2ccccc2O)c(C)s1 | 7.6%
O=C(COC(=O)/C=C/c1nc2ccccc2s1)Nc1ccccc1Oc1ccccc1 | -12.4%
Cc1cccc(C(=O)OCC(=O)Nc2ccc(F)cc2)c1 | 84% (active)
O=C(COC(=O)c1ccc([N+](=O)[O-])o1)NC12CC3CC(CC(C3)C1)C2 | 59.8% (active)
COc1ccc(NS(=O)(=O)c2ccc(O)c(C(=O)OCC(=O)NC3CCCCC3)c2)cc1 | 41% (active)
COc1cccc(C(=O)n2ccc(-c3cccs3)n2)c1 | 31.8% (active)
O=C(O)Cc1csc(-c2cccc(Oc3ccccc3)c2)n1 | 3.06% and 0.17%
CC(=O)c1cccc(OCC(=O)OCC(=O)Nc2cc(S(=O)(=O)N3CCCCC3)ccc2C)c1 | 1.56%
O=c1ccc2cc(S(=O)(=O)N3CCN(c4ccccc4)CC3)ccc2o1 | -3.62%
O=C(COC(=O)c1ccccc1)c1ccc2c(c1)OCCO2 | 2.41%
COc1ccc(NC(=O)ON=C2c3ccccc3-c3ccccc32)cc1 | -4.24%
CC(=O)NC12CC3CC(C1)CC(C(=O)N1CCN(S(=O)(=O)c4cccs4)CC1)(C3)C2 | 17.5%
O=C(Nc1cc(S(=O)(=O)Nc2ccc(Cl)cc2)ccc1O)c1ccc(F)cc1F | 61.9% (active)
CCOc1ccc(NC(=O)c2ccc(NC(=O)COC(=O)c3ccc(NC(=O)CC#N)cc3)cc2)cc1 | -53.2%

Compound | inhibition
COc1ccc(S(=O)(=O)N2CCOCC2)cc1NC(=O)Cc1coc2cc(C)ccc12 | 39.9% (active)
O=C1NN(c2ccccc2)C(=O)/C1=C/c1ccc(-c2cccc(C(=O)O)c2)o1 | 24.1%
Cc1ccc(/C=C/C(=O)OCC(=O)Nc2cccnc2Cl)cc1 | 30.3% (active)
O=C(CNC(=O)c1ccc(Cl)cc1Cl)NCC(=O)Nc1ccccc1N1CCOCC1 | 7.59%
COc1cccc(NC(=O)CN(C)C(=O)/C=C/c2cc(OC)ccc2OC)c1 | 1.18%
CC(C)NS(=O)(=O)c1ccc(OCC(=O)NC2CCCCCC2)cc1 | 5.5%
COc1nc(N=C(N)N)nc2c(C)cccc12 | 6.78%
C/C=C/C(=O)OCC(=O)Nc1ccc(F)cc1Cl | 26%
CC(C)N(Cc1ccccc1)C(=O)COC(=O)c1ccccc1SCC(=O)N1CCCC1 | -10.1%
CC1=NNC(=O)C1Cc1c(Cl)cccc1Cl (centres undefined) | 5.21%
COCc1c(C(=O)OCC(=O)Nc2ccc(OC(F)F)cc2)oc2ccccc12 | 30.5% (active)
O=C(COC(=O)CCOc1ccccc1)Nc1cc(S(=O)(=O)N2CCCCC2)ccc1Cl | -0.76%
Cc1cnc(NC(=O)CSc2c(Cl)cccc2Cl)s1 | 38.4% (active)
COc1ccccc1CNC(=O)COC(=O)CNS(=O)(=O)c1ccc(NC(C)=O)cc1 | -2.61%
COc1ccc(S(=O)(=O)N2CCOCC2)cc1NC(=O)CSc1cc(C)ccc1C | 2.32%
CCCNC(=O)CCc1c(C)nc2c(c(C)nn2-c2ccc(C)cc2)c1C | -8.03%
Cc1cc(F)ccc1NC(=O)C(C)n1c2ccccc2c2nc(=O)cc(C)n21 (centres undefined) | -0.36%
O=C(Cc1ccc(NC(=O)C2CCCN(C(=O)C3CCCCC3)C2)cc1)Nc1cccc(C(=O)N2CCCCC2)c1 (centres undefined) | -2.71%
O=C(COC(=O)c1ncc(Cl)c(Cl)c1Cl)NCc1ccccc1 | -0.64%
O=C(NCc1ccco1)/C(=C/c1cccc([N+](=O)[O-])c1)NC(=O)c1ccco1 | -0.82%

Compound | inhibition
Cc1cc(C(=O)N2CCN(c3ccccn3)CC2)c(C)o1 | -1.14%
O=C(COC(=O)/C=C/c1ccc(Br)o1)Nc1cccc(S(=O)(=O)N2CCOCC2)c1 | 42% (active)
COc1ccc(C(=O)NCC(=O)N/N=C/c2cccnc2)cc1 | -1.33%
CC1=C(C(=O)Nc2ccc(Cl)cc2)C(c2ccco2)NC(=O)N1 (centres undefined) | 0.63%
CCOc1ccccc1NC(=O)C1CCCN(C(=O)Nc2ccccc2)C1 (centres undefined) | 8.64%
O=C(OCC(=O)N1CCCCC1)c1ccc(OC(F)(F)F)cc1 | 5.16%
Cc1cc(C)c2oc(C(=O)Nc3ccc(S(=O)(=O)Nc4nccc(C)n4)cc3)cc(=O)c2c1 | -3.63%
COc1ccc(NC(=O)CC(NC(C)c2ccccc2)C(=O)O)cc1 (centres undefined) | 35.8% (active)
COc1ccc(C(=O)OCC(=O)c2ccc(Cl)s2)c(OC)c1OC | 65.5% (active)
O=C(CSc1ccccc1)Nc1cccc(S(=O)(=O)N2CCOCC2)c1 | -0.86%
CS(=O)(=O)Nc1ccccc1C(=O)OCC(=O)NC1CC1 | 9.45%
C/C(=N/Nc1nc(-c2ccccc2)c(CC(=O)O)s1)c1ccccc1 | 0.51%
CC(C)CNC(=O)COC(=O)/C=C/c1ccco1 | 69% (active)
CCOc1ccccc1NS(=O)(=O)c1cc2c3c(c1)C(C)C(=O)N3CCC2 (centres undefined) | 6.38%
O=C(O)c1ccc(NN=CC2=C(N3CCOCC3)/C(=C/c3ccccc3)CC2)cc1 | 1.44%
CC(C)CNC(=O)COC(=O)c1ccccc1OCC(=O)Nc1ccc(Br)cc1 | -2.18%
COc1ccccc1-n1ccnc(SCC(=O)NC2CCCCC2)c1=O | -2.23%
CSc1nc(-c2ccco2)nn1C(=O)c1ccccc1Cl | 0.54%
COC(=O)Nc1nc2ccc(Sc3ccccc3)cc2[nH]1 | -5.35%

Source: PubChem BioAssay AID492956 (The Scripps Research Institute Molecular Screening Center, 2010)
